The source of these data is PubChem BioAssay AID527 (NMMLSC, 2006).

SMILES strings stand for the structures. Screen size: about 24,000 compounds; about 65 (0.3%) were called active.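 Rule for the calls: active = share of bacteria positive for the green fluorescent reporter and its mean brightness both inhibited by 50% or more; inactive = the rest, inconclusive results apart.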 This excerpt belongs to a sample that is enriched for actives.

The nature of the experiment: blockers of AIP-driven agr signalling in S. aureus – RNAIII-GFP reporter, flow cytometry, primary screen (AID 527).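 Note: 0% = AIP-stimulated control and 100% = unstimulated bacteria without AIP.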 To be noted: S. aureus RN6390 RNAIII-GFP reporter, AIP-induced, flow cytometry 3 h, at 2 µM, stronger effect = higher value.
Where [1] appears, read: measured here: inhibition of GFP MFI.

Take `COc1cc2cc(CN(CCN3CCCC3)C(=O)Nc3ccccc3Cl)c(=O)[nH]c2cc1OC`: the inhibition is -3.5% (inactive). Besides, the inhibition under setting [1] was -20.1%.

`CCOC(=O)c1cn(CC(=O)Nc2ccc(C(C)C)cc2)nn1`: the inhibition was 2.3% (inactive). In addition, under setting [1], the inhibition stood at 13.3%.

For the compound `O=C(O)c1cccc2c1C(=O)N(C1CCCCC1)C2`, the inhibition was 0% (inactive). The inhibition under setting [1] stood at 21.1%.

Regarding `CSc1cccc(NC(=O)C2CCCN2S(=O)(=O)c2ccc3c(c2)CCC(=O)N3)c1` (configuration not stated), the inhibition was 8.9% (inactive). Further, the inhibition under setting [1] is 21%.

As for `C=CCOc1ccc(/C=N/n2cncn2)cc1OC`, the inhibition was 0.5% (inactive). Besides, the inhibition under setting [1] was -15.3%.

With `O=C(NCc1ccco1)C1CCCN(S(=O)(=O)c2cnc[nH]2)C1` (configuration not stated), the inhibition is 3.6% (inactive). Under setting [1], the inhibition was 9.1%.

Consider `CCCCN(CC)C(=O)CN(C)S(=O)(=O)c1cccc2nsnc12`, for which the inhibition is -1.2% (inactive). Under setting [1], the inhibition was determined as -4.3%.

Turning to `COc1ccc(N2CCN(CCNC(=O)CCN3C(=O)COc4ccccc43)CC2)cc1`, the inhibition is -0.3% (inactive). The inhibition under setting [1] amounted to 5.4%.

As for `COc1cccc(-c2nnc(NC(=O)c3ccc(S(=O)(=O)N(CC(C)C)CC(C)C)cc3)o2)c1`, the inhibition is 14.3% (inactive). Moreover, the inhibition under setting [1] is 15.6%.

`CCN(c1ccc2c(c1)OCO2)S(=O)(=O)c1cc(Br)cc2c1N(C(=O)C1CC1)CC2`: the inhibition is -0.3% (inactive). For the same compound, the inhibition under setting [1] is 5.6%.

On to `Cc1ccccc1S(=O)(=O)Cc1ccc(C(=O)NCCN2CCCCC2C)o1` (configuration not stated), for which the inhibition is 1.5% (inactive). Besides, the inhibition under setting [1] was -6.9%.

With `CCOc1ccc(C2C(C(=O)NC)=C(C)Nc3nc4ccccc4n32)cc1OC` (configuration not stated), the inhibition is 2.9% (inactive). For the same compound, the inhibition under setting [1] amounted to 6.8%.

As for `CCC(=O)N1CCN=C1SCc1ccc(F)cc1`, the inhibition is 1.7% (inactive). In addition, the inhibition under setting [1] was 7.4%.

For the compound `Cc1nnc(SCCCn2c(N3CCCCC3)nc3c2c(=O)[nH]c(=O)n3C)s1`, the inhibition was 2.3% (inactive). The inhibition under setting [1] was 8.9%.

As for `Cn1c(COc2ccc(Cl)cc2)nc2ccccc2c1=O`, the inhibition was -6.8% (inactive). Besides, under setting [1], the inhibition was -42.8%.

With `C=CCn1c2ccccc2c2nnc(SC(CC)C(=O)Nc3nc(C)c(C(=O)OCC)s3)nc21` (configuration not stated), the inhibition is 28.9% (inactive). In addition, under setting [1], the inhibition worked out at 48.3%.

Take `CCOc1ccc(-c2nnn(CC(=O)N3CCN(c4ccc(F)cc4)CC3)n2)cc1OCC`: the inhibition was 0.7% (inactive). Also, the inhibition under setting [1] turned out to be 1.3%.

With `CCCS(=O)(=O)N1CCCC(C(=O)N2CCN(c3ccccc3)CC2)C1` (configuration not stated), the inhibition was -1% (inactive). Under setting [1], the inhibition was -6.2%.

Consider `COc1ccccc1C(=O)n1nc(-c2ccccc2)nc1N`, for which the inhibition is -0.9% (inactive). Under setting [1], the inhibition is -0.5%.

With `COc1ccc(S(=O)(=O)NC(CC(=O)NCc2ccccc2OC)c2ccco2)cc1` (configuration not stated), the inhibition is -0.4% (inactive). For the same compound, the inhibition under setting [1] was -11.3%.

In the case of `Cc1ccccc1CN1CCN(C(=O)c2cccc(F)c2)CC1`, the inhibition was -0.2% (inactive). Besides, the inhibition under setting [1] came out at -10.6%.

Consider `COC(=O)CN(c1nc(C)c(Cl)c(OC)n1)S(=O)(=O)c1ccc(C)cc1`, for which the inhibition is -3.6% (inactive). In addition, under setting [1], the inhibition was -2.5%.

In the case of `OCc1n[nH]c(CO)n1`, the inhibition was -8.3% (inactive). In addition, the inhibition under setting [1] is -35.9%.

As for `Cc1nc(NC(=O)CCC(=O)O)sc1C(=O)N(C)C`, the inhibition was -4.1% (inactive). The inhibition under setting [1] turned out to be -15.4%.

For `Cc1cc(C)c2c(n1)nn1c(N3CCOCC3)cc(C)nc21`, the inhibition was -1.1% (inactive). Further, the inhibition under setting [1] was 1.4%.

As to `CCCn1c(C(O)c2ccc(OCC)cc2)nc2ccccc21` (configuration not stated), the inhibition was -2.6% (inactive). The inhibition under setting [1] is -8.7%.

`COCCCNC(=O)c1ccc2c(c1)ncn2-c1ccccc1OC`: the inhibition was -3.4% (inactive). Moreover, the inhibition under setting [1] came to -5.1%.

`CC1CCCN(C(C(=O)Nc2ccc(C(C)C)cc2)c2ccc3c(c2)OCO3)C1` (configuration not stated): the inhibition is -2.3% (inactive). In addition, the inhibition under setting [1] worked out at 0.9%.

`CN(C(=O)C1CCOC1)c1nnc(-c2cccnc2)s1` (configuration not stated): the inhibition is -2.1% (inactive). In addition, the inhibition under setting [1] was 1.3%.

On to `COC(=O)c1ccc(NC(=O)C(C)N2C(=O)c3ccccc3C2=O)cc1` (configuration not stated), for which the inhibition is -1.2% (inactive). The inhibition under setting [1] is -12.9%.

On to `O=C(NCCCN1CCN(C2CCCCC2)CC1)Nc1ccccc1C(F)(F)F`, for which the inhibition is -9.7% (inactive). Also, the inhibition under setting [1] was -13.2%.

On to `COc1cccc(CN2C(=O)CCC2(C)C(=O)NC2CCCCCC2)c1` (configuration not stated), for which the inhibition was -1.4% (inactive). Moreover, under setting [1], the inhibition was -12.5%.

Regarding `CCOc1ccc(/C(O)=C2/C(=O)C(=O)N(Cc3cccnc3)C2c2ccc(N(C)C)cc2)c(C)c1` (configuration not stated), the inhibition is -1.8% (inactive). Further, the inhibition under setting [1] was determined as -3.1%.

Take `CC(c1ccco1)N(C(=O)c1ccc(S(=O)(=O)N2CCCCC2)cc1)c1ccccn1` (configuration not stated): the inhibition was -0.6% (inactive). The inhibition under setting [1] amounted to 4.5%.

Regarding `Cc1ccc(C)c(N2CCN(C(=O)CCCCn3c(=O)[nH]c4ccccc4c3=O)CC2)c1`, the inhibition is 71.2% (active). Further, the inhibition under setting [1] amounted to 71.1%.

As to `COc1ccccc1N1CCN(c2nc3ccccc3n3nnnc23)CC1`, the inhibition was -2.2% (inactive). Moreover, under setting [1], the inhibition is -4.7%.

Consider `CCOC(=O)c1cc(NC(=O)SCC(=O)O)c(C)nc1C`, for which the inhibition is -1.6% (inactive). Also, the inhibition under setting [1] was -14.7%.

Consider `Cc1ccc(S(=O)(=O)NCC(=O)N(CC(=O)NC2CCCCC2)Cc2ccco2)cc1`, for which the inhibition is 1% (inactive). For the same compound, under setting [1], the inhibition was 1.8%.

Regarding `COc1ccc(-c2noc(COc3ccc(Cl)c(C)c3)n2)cc1`, the inhibition was 0.3% (inactive). In addition, the inhibition under setting [1] is -1.9%.

Turning to `CCOc1ccc(OCC)c(NC(=O)C2CCN(S(=O)(=O)c3c(C)noc3C)CC2)c1`, the inhibition was -1.2% (inactive). Further, the inhibition under setting [1] was determined as -15.6%.

Turning to `CCOc1cc(C(=O)Nc2ncccn2)cc(OCC)c1OCC`, the inhibition is -0.2% (inactive). In addition, the inhibition under setting [1] was 0.7%.
